Reference: PubChem BioAssay AID588475 (Sanford-Burnham Center for Chemical Genomics, 2011)
Hit rate of the full screen: of about 350,000 compounds, about 2,100 (0.6%) were called active. The sample as a whole holds a higher share of actives than the screen did. Values without a mark were called inactive.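 The calls were made as follows: active = inhibition of the ligand-induced calcium signal above about 50% at the single tested concentration (limit read from the data); inactive = the rest.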

Test: blockers of CRF-evoked CRF-R2/CRF-BP calcium response – cell-based, HEK293, calcium dye fluorescence, uHTS, primary screen (AID 588475)
Details: CRF-induced calcium fluorescence, at 11.8 µM, hits give high values
`Cc1cccc(N2Cc3ccccc3C2=NC(=O)c2ccc(Cl)nc2)c1` gave an inhibition of -4.54%. For `CCCCN(CC)CCNC(=O)CCNC(=O)Cn1ccc2ccccc2c1=O`, the inhibition was -0.99%. Work on `Cc1ccc(C)c(NC(=O)C(OC(=O)c2ccc(C)s2)c2ccccc2)c1` (centres undefined) yielded an inhibition of -6.3%. In the case of `COC(C[C@@H](O)C[C@H](O)[C@H](C)OCc1ccccc1)OC`, the inhibition is reported as 10.3%. In the case of `COc1ccc(S(=O)(=O)N2CCN(C(=O)c3cccs3)CC2)cc1OC`, the inhibition is reported as 22.7%. Molecule `O=C(CCC(=O)c1ccccc1)NCc1cccc(C(F)(F)F)c1` has an inhibition of -4.39%. Molecule `O=C(NCC(=O)N(c1ccccc1)C(C(=O)NCC1CCCO1)c1ccccc1)c1cccs1` (centres undefined) has an inhibition of -1.33%. With `O=C(CCN1C(=O)c2ccccc2C1=O)Nc1cccc(F)c1` the inhibition was -0.74%. `CSc1nnc(NC(=O)c2nc(S(=O)(=O)Cc3ccc(C)cc3)ncc2Cl)s1` gave an inhibition of 25.7%. `CCc1ccc(CN(C)C(C)C(=O)Nc2ccc(S(=O)(=O)N3CCCC3)cc2)cc1` (centres undefined) gave an inhibition of -10.1%. With `CCc1nn(CCCC(=O)NCc2ccc(C)cc2)c(=O)c2cc3occc3n12` the inhibition was -4.08%. `COC(=O)c1ccc(CN2C(=O)NC(c3ccccc3)(c3ccccc3)C2=O)o1` gave an inhibition of 0.1%. `Cc1cc(C(=O)OCC(=O)Nc2nccs2)c2ccccc2n1` showed an inhibition of 8.78%. In the case of `O=C(Nc1ccccc1N1CCOCC1)c1ccncc1`, the inhibition is reported as 4.16%. `CN1CCN(C(=O)c2cnn(-c3ccccc3)c2NC(=O)c2ccc([N+](=O)[O-])cc2)CC1` gave an inhibition of 1.78%. `Cc1nn(C)c(Oc2ccccc2)c1CCNS(=O)(=O)c1ccc(F)cc1` gave an inhibition of -3.36%. Molecule `C/C(=N/NC(=O)CSc1ccccn1)c1ccc([N+](=O)[O-])cc1` has an inhibition of 1.41%. `c1ccc(CCN2CN=C(Nc3nc4ccccc4o3)NC2)cc1` gave an inhibition of 13.5%. With `O=C(NC(Nc1nc2ccc([N+](=O)[O-])cc2s1)(C(F)(F)F)C(F)(F)F)c1ccccc1` the inhibition was 56.4% (active). Work on `CN(CCO)c1ccc(/C=N/Nc2nncc3ccccc23)cc1` yielded an inhibition of 13.7%. Molecule `COc1ccc(S(=O)(=O)N2CCOCC2)cc1NC(=O)COc1ccccc1` has an inhibition of 12.8%. With `O=C(CSc1nnnn1-c1ccc(O)cc1)c1ccc(F)cc1` the inhibition was 4.96%. Work on `Cc1ccc(NC(=O)Cn2sc3ccccc3c2=O)cc1` yielded an inhibition of 3.99%. In the case of `CCc1nn(CC(=O)N2CCN(c3cc(C)ccc3C)CC2)c(=O)c2cc3occc3n12`, the inhibition is reported as 3.13%. Work on `COc1ccc(CC(=O)OC(C)C(=O)Nc2ccc(S(N)(=O)=O)cc2)cc1` (centres undefined) yielded an inhibition of -1.19%. `COc1ccc(NC2CC(=O)N(C)C2=O)cc1` (centres undefined) showed an inhibition of 20.5%. Work on `O=C(c1ccc(-n2cnnn2)cc1)N1CCN(C(c2ccccc2)c2ccccc2)CC1` yielded an inhibition of 14.7%. `CC(C)(C)NC(=O)Cn1cnc([N+](=O)[O-])n1` showed an inhibition of 4.8%. For `Cn1cc(S(=O)(=O)N2CCN(c3ccc(F)cc3)CC2)c(=O)n(C)c1=O`, the inhibition was -4.51%. Work on `Cc1ccc(NC(=O)NC2CCCCC2)cc1S(=O)(=O)N1CCOCC1` yielded an inhibition of 5.45%. For `O=C(Nc1cccc(F)c1)c1coc(=O)c(Br)c1`, the inhibition was 102% (active). Molecule `COc1ccc(CC(NC(C)=O)C(=O)NC2CCN(C(=O)c3ccc(Cl)cc3)CC2)cc1` (centres undefined) has an inhibition of 13.1%. With `Cc1ccc(S(=O)(=O)NNC(=S)NC(C)(C)C)cc1` the inhibition was 0.02%. In the case of `Cc1cc(C)c2nc3nc(C)cc(C)c3c(N)c2c1`, the inhibition is reported as 90.7% (active). `CN(C)CCN(C(=O)C1=COCCO1)c1nc2ccc(Cl)cc2s1` gave an inhibition of -9.68%. In the case of `Cc1[nH]n(-c2cccc(Cl)c2)c(=O)c1-c1ccc(Cl)cc1`, the inhibition is reported as 50.6% (active). Work on `COc1ccc(SC[C@H](Cc2ccccc2)N2CCN(CCc3ccccc3)CCC2=O)cc1` yielded an inhibition of -0.63%. `S=c1[nH]nc(-c2ccc(Cl)cc2)n1CC1CCCO1` (centres undefined) gave an inhibition of 19%. For `COC(=O)c1ccc(CSc2nc3ccccc3c(=O)n2-c2cccc(OC)c2)o1`, the inhibition was 76.5% (active). `COC(=O)C1=CO[C@@H](O[C@@H]2O[C@H](CO)[C@@H](O)[C@H](O)[C@H]2O)C2C1C[C@H](O)[C@@H]2C` (some centres undefined) showed an inhibition of 1.31%. With `O=C(NNC(=S)NC1CC2CCC1C2)c1ccc(Cl)cc1` (centres undefined) the inhibition was -9.96%. `O=C(COC(=O)c1ccc(O)cc1O)NC(=O)c1ccccc1` gave an inhibition of -7.02%. In the case of `C[C@@H]1CN([C@H](C)CO)C(=O)CCCn2nncc2CO[C@@H]1CN(C)C(=O)OCc1ccccc1`, the inhibition is reported as -0.52%. In the case of `O=C(N[C@H]1C/C=C\C(c2cccc(F)c2)N(Cc2ccccc2)C(=O)C1)OCC1c2ccccc2-c2ccccc21` (some centres undefined), the inhibition is reported as 98.1% (active). For `COc1cc(C2C(C#N)=C(N)Oc3n[nH]c(-c4ccccn4)c32)cc(OC)c1OC` (centres undefined), the inhibition was 52.2% (active). Molecule `CCc1ccc(N2CC(C(=O)N3CCCCCC3)CC2=O)cc1` (centres undefined) has an inhibition of -21.4%. Work on `C/C(CC(=O)Nc1cccc(C(F)(F)F)c1)=N\NC(=O)C(=O)NCC(C)C` yielded an inhibition of -3.29%. With `Cc1cc(NC(=O)CN2C(=O)NC(CC(C)C)C2=O)no1` (centres undefined) the inhibition was 56.2% (active). In the case of `Nc1nc(SCC(=O)Nc2cc(C(F)(F)F)ccc2Cl)[nH]c(=O)c1NC(=O)c1ccco1`, the inhibition is reported as 0.81%. For `CCOC(=O)Cn1c2c(c(-c3ccccc3OC)cc1=O)CCCC2`, the inhibition was 57.5% (active). For `Cc1cccc(OCCC(=O)Nc2cc(S(=O)(=O)N3CCCCC3)ccc2N2CCOCC2)c1`, the inhibition was -1.67%. In the case of `COc1ccc(/C=C/C(=O)Nc2c(C)nn(C)c2C)cc1COc1ccc(Br)cc1`, the inhibition is reported as 60.5% (active). For `COc1cc(NC(=O)c2ccccc2NS(=O)(=O)c2ccc(Cl)s2)cc(OC)c1`, the inhibition was 90.5% (active). In the case of `CCCCOC(=O)c1ccc(NC(c2ccc(C)cc2)P(=O)(OC)OC)cc1` (centres undefined), the inhibition is reported as 102% (active). Work on `Cc1ccc(OCc2nnc(NC(=O)OCC(C)C)s2)cc1` yielded an inhibition of -2.73%. Molecule `COc1ccc(NC(=O)C2=C(C)NC(=O)NC2c2ccccc2[N+](=O)[O-])cc1` (centres undefined) has an inhibition of -10%. `COc1ccc(Br)cc1/C=N/Nc1ccc(S(=O)(=O)Nc2ccccc2C(=O)O)cc1[N+](=O)[O-]` showed an inhibition of 14.6%. `CC(C)Oc1ccc(Cc2n[nH]c(=S)n2Cc2ccccc2)cc1Cl` showed an inhibition of 2.65%. `O[C@H]1CN(Cc2cccs2)[C@@H](c2ccc(Cl)cc2)C[C@@H]1n1cc(C2CC2)nn1` gave an inhibition of -16.1%. `O=C1N=C(N2CCc3ccccc3C2)S/C1=C\c1ccc(O)cc1` gave an inhibition of 16.8%. With `Cn1c(-c2ccc(C(=O)c3ccccc3)s2)nc2ccccc21` the inhibition was 6.07%. For `O=C(N[C@@H]1C/C=C\C[C@@H](CC(=O)N(CCO)Cc2ccccc2)C(=O)N[C@H](Cc2ccccc2)COC1=O)OCC1c2ccccc2-c2ccccc21`, the inhibition was 1.02%. For `COc1cc(/C=C(/NC(=O)c2ccc(Cl)cc2Cl)C(=O)O)cc(OC)c1OC`, the inhibition was -5.5%. Work on `S=C(NCc1cccs1)Nc1ccc(Cl)cc1` yielded an inhibition of 8.34%. In the case of `CCS(=O)(=O)C1=NSC2=NC(=O)/C(=C\c3cc(C)n(-c4cccc(OC)c4)c3C)C(=N)N21`, the inhibition is reported as 81.8% (active). `NC(=O)C1(N2CCCCC2)CCN(C2CC(=O)N(Cc3ccc(N4CCCC4=O)cc3)C2=O)CC1` (centres undefined) gave an inhibition of -8.44%. Work on `CS(=O)(=O)C1=NN2C(=N)/C(=C\c3ccc(OCCOc4ccccc4)cc3)C(=O)N=C2S1` yielded an inhibition of 26.8%. In the case of `O=C(CSC1=Nc2ccccc2C2=NC(c3ccccc3)C(=O)N12)NCC1CCCO1` (centres undefined), the inhibition is reported as 10.2%. Molecule `CCC(C)N(C(=O)CSc1ncnc2c1cnn2-c1ccccc1)C1CCS(=O)(=O)C1` (centres undefined) has an inhibition of -8.13%. With `Cc1cc([N+](=O)[O-])ccc1NC1CCCC1` the inhibition was 72% (active). `CN1CN(C)c2ccc([N+](=O)[O-])c3cccc1c23` gave an inhibition of 4.39%. Molecule `[O-][N+]12CCCCC1CCCC2CO` (centres undefined) has an inhibition of 8.6%. `CCCCn1c(N)c(N(CC(C)C)C(=O)c2cccc(S(=O)(=O)N3CCN(C(C)=O)CC3)c2)c(=O)[nH]c1=O` showed an inhibition of 8.7%. For `CCOc1cc(C2C(C(=O)OC)=CN(C3CCCC3)C=C2C(=O)OC)cc(Br)c1O`, the inhibition was 50.2% (active). With `CC1CC(C)CN(C(=O)CCNC(=O)Cn2cnc3ccccc3c2=O)C1` (centres undefined) the inhibition was -2.21%. For `COc1ccc([N+](=O)[O-])cc1N(CC(O)Cn1nnc2ccccc21)S(=O)(=O)c1ccc(C)cc1` (centres undefined), the inhibition was 67.3% (active). Work on `COc1ccc(CCNC(=O)c2nnc(CS(=O)(=O)c3ccccc3)o2)cc1OC` yielded an inhibition of -36.1%. `Cc1cc(-c2nnc(SCC(=O)Nc3ccc(S(N)(=O)=O)cc3)n2N)n[nH]1` gave an inhibition of 9.63%. `O=C(CNCc1ccc(F)cc1)Nc1ccccc1-c1ccccc1` gave an inhibition of -15%. With `COc1cccc(OC)c1C(=O)N1CCN(Cc2cccnc2)CC1` the inhibition was 56.1% (active). In the case of `COc1cccc(CNC(=O)CCN2C(=S)NC(C)(C)CC2C)c1` (centres undefined), the inhibition is reported as 3.81%. Work on `C=CCSc1nnc(N2C(=O)C(O)=C(C(=O)c3ccco3)C2c2ccc(F)cc2)s1` (centres undefined) yielded an inhibition of 17.8%. In the case of `CCCOc1cccc(C(=O)Nc2nnn(CCC)n2)c1`, the inhibition is reported as -20.2%. For `CCCNS(=O)(=O)c1ccc(CCC(=O)N2CCCC2)cc1`, the inhibition was 0.99%. In the case of `CC1CCc2[nH]c3ccc(C(=O)N(C)CC(=O)Nc4cccc(F)c4)cc3c2C1` (centres undefined), the inhibition is reported as 104% (active). With `CCN(C(=O)CSc1ncnc2c1cnn2-c1ccccc1)C1CCS(=O)(=O)C1` (centres undefined) the inhibition was 4.09%. With `NC(N)=N/N=C/c1ccc(OCc2ccc(Cl)cc2Cl)cc1` the inhibition was -68.7%. Molecule `CCc1cc(=O)oc2c(C)c(OCC(=O)N3CC[C@@]4(O)CCCC[C@H]4C3)ccc12` has an inhibition of -9.77%. `COc1ccc(Cl)cc1C(=O)OCC(=O)NCc1cccs1` gave an inhibition of -4.93%.
